M1 PAM: positive allosteric modulators of human M1 muscarinic receptor | actives 0.088% (n = 360,000) | activation, % at 3 µM | P11229 | CHO-K1 hM1, Fluo-8 calcium fluorescence, ACh EC20; 0% = ACh EC20, 100% = maximal ACh | AID 588819; in the data active means activation above about 19%, passing the limit was not always enough
Target sequence (P11229 whole entry, looked up): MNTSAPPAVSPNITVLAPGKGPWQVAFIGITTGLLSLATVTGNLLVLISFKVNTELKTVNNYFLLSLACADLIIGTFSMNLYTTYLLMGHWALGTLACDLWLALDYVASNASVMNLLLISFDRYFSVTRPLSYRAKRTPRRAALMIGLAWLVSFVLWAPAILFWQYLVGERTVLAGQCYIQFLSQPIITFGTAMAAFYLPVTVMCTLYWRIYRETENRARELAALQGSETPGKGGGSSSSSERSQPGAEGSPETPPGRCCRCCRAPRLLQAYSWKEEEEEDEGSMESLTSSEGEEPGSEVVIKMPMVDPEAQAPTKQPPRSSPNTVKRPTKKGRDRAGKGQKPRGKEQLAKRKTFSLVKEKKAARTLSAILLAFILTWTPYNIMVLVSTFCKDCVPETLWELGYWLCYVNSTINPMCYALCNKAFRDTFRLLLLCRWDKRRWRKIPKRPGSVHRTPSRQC
M1 antag: antagonists of human M1 muscarinic receptor; actives 1.3% (n = 360,000); P11229; CHO-K1 hM1, Fluo-8 calcium fluorescence, ACh EC80 antagonist; inhibition, % at 3 µM;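 active means percent inhibition above its own plate's cutoff, namely the mean of that plate's compound wells plus 3 SD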;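 further: peak over basal fluorescence ratio during 140 s after agonist addition; 0% = ACh EC80 plus DMSO and 100% = DMSO alone without agonist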
CHO-K1 Ca PAM: M1 PAM counterscreen hit in parental CHO-K1 cells; AID 602247; ATP EC20, Fluo-8 calcium fluorescence; 0% at ATP EC20, 100% at ATP max; activation, % at 3 µM; actives 0.02% (n = 360,000);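 active means activation above the run cutoff, the mean activation of all test compounds plus 3 SD, cut at about 40% in these data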;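 further: peak over basal fluorescence ratio in a 140 s read after ATP addition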
CHRM1 agonist: activates human CHRM1 receptor. CHO-K1 hM1, Fluo-8 calcium fluorescence, agonist mode; 0% DMSO, 100% acetylcholine EC100. activation, % at 3 µM. actives 0.33% (n = 360,000);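 active means activation above the run's mean compound activation plus 3 SD, cut at about 16% in these data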;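 further: peak over basal fluorescence ratio within a 140 s kinetic read after compound addition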
CHO-K1 Ca antag: nonselective inhibitor or artifact in parental CHO-K1 cells; ATP-induced calcium, Fluo-8 fluorescence; inhibition, % at 3 µM; actives 0.6% (n = 360,000); AID 602250;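 active means inhibition above a per-plate cutoff, the plate's mean sample inhibition plus 3 SD, cut at about 24% in these data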;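 further: 0% = DMSO plus EC80 ATP and 100% = DMSO alone without ATP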
M1 ag parental: counter-screen for M1 agonists: effect in parental CHO-K1 cells | activation, % at 3 µM | actives 0.48% (n = 360,000) | Fluo-8 calcium fluorescence; scaled to maximal ATP response, vehicle zero | AID 602248; in the data active means activation above about 15%;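 further: untransfected CHO-K1 host cells lacking M1 receptor as counterscreen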
The depositor's hits bear a star; . = no result given; ! = not active in a repeat. The list is not random: actives were taken first. Their share in the collection is about 2.3%.

SMILES | M1 PAM | M1 antag | CHO-K1 Ca PAM | CHRM1 agonist | CHO-K1 Ca antag | M1 ag parental
Cc1ccc(S(=O)(=O)N2CCC(C(=O)OC3CCOC3=O)CC2)cc1C (stereo not drawn) | 3.0 | 0.7 | 2.0 | -4.4 | 11.4 | 2.6
Fc1ccccc1CN1CCCCCCC1 | -4.7 | 4.6 | 1.9 | -11.8 | -16.4 | 0.4
CCCCCCCCCCCCCCCC[N+](C)(C)CCl | -20.5 | 42.6* | 18.1 | -6.8 | -13.1 | 0.1
COCc1cccc(-c2csc(C(C)(NC(C)=O)c3ccccc3)n2)c1 (stereo not drawn) | 5.3 | -11.5 | 3.4 | -3.9 | -4.0 | 0.4
COC(=O)c1ccc(NC(=O)C2CC3CCC2C3)cc1 (stereo not drawn) | 2.8 | -2.8 | 3.0 | -4.4 | -1.6 | 2.0
Clc1ccc(-c2cn(-c3ccccc3)c3[n+]2CCS3)cc1 | -32.6 | 58.4* | 24.8 | -13.2 | -10.5 | 0.3
O=C(CSc1nc2[nH]ncc2c(=O)n1-c1ccccc1)NCc1cccs1 | 3.7 | -1.6 | 17.6 | -4.3 | -13.5 | 0.4
CC(=O)NC(c1cccc(F)c1)c1nc(-c2cccs2)cs1 (stereo not drawn) | 7.2 | -11.3 | 9.2 | -3.9 | -1.0 | 0.1
CC(=O)Nc1ccc(NC(=O)C(C)OC(=O)CCC2CCCC2)cc1 (stereo not drawn) | 7.0 | -5.8 | 17.8 | 2.1 | 24.2* | 0.0
Cc1ccc(OCCCN2C(=O)C(=O)c3cccc(C)c32)cc1 | 10.7 | -12.0 | 21.1 | 13.9 | -7.9 | 1.3
CC(NCC(O)COc1ccc(Br)cc1)c1ccccc1 (stereo not drawn) | -3.3 | 74.7* | 4.4 | 0.6 | -5.4 | 6.3
CCN(CCO)Cc1csc2c(Br)cccc12 | 23.1* | -41.4 | 18.1 | -3.6 | -16.4 | 0.9
CCC(C)NC(=O)c1ccc(N2CC3CC(C2)c2cccc(=O)n2C3)c(NC(=O)c2c(F)cccc2F)c1 (stereo not drawn) | -3.8 | -3.6 | -1.6 | 22.4* | 3.3 | -0.5
CC(=O)Nc1ccc(NC(=O)C(C)OC(=O)CC2CCCC2)cc1 (stereo not drawn) | 14.9 | -11.5 | -1.4 | 0.9 | 2.7 | 0.5
Clc1ncnc2c1oc1ccccc12 | 4.8 | -8.5 | 21.0 | -3.3 | -19.1 | 0.7
COc1cc(C=C2C(=O)C=CC2=O)ccc1O | . | . | 42.9* | . | -45.5 | 2.6
CCN1CCN(c2ccc(NC(=O)c3cccc(S(=O)(=O)N4CCCC4)c3)cc2)CC1 | -28.1 | 74.3* | 16.3 | -7.1 | -1.9 | 0.7
CCOc1cc(/C=C2/SC(=O)N(CC(=O)N3CCc4ccccc4C3)C2=O)ccc1OCC(=O)O | 19.2* | -13.4 | 8.5 | 2.3 | 2.2 | -0.8
O=C(O)c1ccc(NS(=O)(=O)c2ccc3c(c2)C(=O)c2ccccc2C3=O)cc1 | -2.6 | 0.3 | -17.8 | -3.3 | 24.6* | -0.8
O=C(Nc1ccc(C(=O)N2CCOCC2)cc1)c1ccccc1Cl | -6.3 | 8.1 | 5.9 | -2.0 | 0.7 | 0.2
O=C(Oc1ccc2c(c1)O/C(=C\c1ccncc1)C2=O)c1cccs1 | 5.8 | 2.4 | -11.6 | -1.2 | 7.2 | 1.9
NCC1CC2c3ccccc3C1c1ccccc12 (stereo not drawn) | -16.8 | 27.9* | 1.0 | -8.9 | -2.4 | 2.1
CC(=O)O/N=C1\C(=O)N(Cc2ccc(C)cc2)c2ccccc21 | 10.3 | -6.2 | 16.5 | 24.2* | 5.0 | 1.0
Cc1cc(NC(=O)CN2C(=O)NC(C)(c3ccc(Cl)cc3Cl)C2=O)no1 (stereo not drawn) | 12.1 | -8.8 | 5.9 | 1.1 | -7.0 | 0.7
COc1cccc(CN2CCc3ccc(NC(=O)CCc4ccc(C)cc4)cc3C2)c1O | -14.8 | 38.4* | 10.9 | 0.6 | 5.9 | 13.1
SMILES | M1 PAM | M1 antag | CHO-K1 Ca PAM | CHRM1 agonist | CHO-K1 Ca antag | M1 ag parental
CN(C)CC/C=C1/c2ccccc2CS(=O)(=O)c2ccccc21 | -26.5 | 65.7* | 16.9 | -6.2 | -9.1 | 0.9
CC1(C(=O)NS(=O)(=O)c2ccccc2Cl)CCN1C(=O)C1(c2ccc(Cl)cc2)CC1 (stereo not drawn) | 2.5 | -3.7 | 11.9 | 1.0 | -7.3 | -0.4
CC(=O)N1CCN(CC(=O)Nc2cccc(S(=O)(=O)N3CCCCCC3)c2)CC1 | 9.4 | -0.1 | -13.8 | -1.8 | 26.6* | -0.1
Cc1c2cnn(CC(=O)NCCN3CCOCC3)c(=O)c2c(C)n1Cc1ccccc1 | -14.0 | 32.5* | -3.3 | -4.1 | 4.4 | 5.5
COc1ccc2c(c1)c(C(C)=O)c(C)n2C | 6.6 | -5.3 | 13.8 | 4.1 | 2.7 | 19.0*
CC(OC(=O)c1ccc(Cl)nc1)C(=O)Nc1ccc(S(=O)(=O)N2CCCC2)cc1 (stereo not drawn) | -24.8 | 36.4* | -8.0 | -7.1 | -3.2 | 1.0
COCCn1c(C)cc(C(=O)CN2C(=O)C(=O)N(CCC3=CCCCC3)C2=O)c1C | 0.5 | -13.2 | 14.0 | -0.8 | -10.6 | 0.6
O=C(Nc1ccccc1)Nc1ccc2snnc2c1 | -9.0 | 19.6 | 4.9 | 8.9 | 21.0 | 13.6
CCN1CCN(C2CCCCC2NS(=O)(=O)c2ccccc2)CC1 (stereo not drawn) | -15.1 | 34.1* | -5.6 | -5.2 | -3.5 | 0.1
NC(=S)Cc1nc(-c2ccccc2)cs1 | -7.6 | 11.9 | -9.7 | -2.5 | 31.5* | 2.2
Cc1ccc(C(=O)NCCc2nc3ccccc3[nH]2)cc1[N+](=O)[O-] | -5.7 | 5.5 | -11.7 | -1.1 | 23.7* | 0.8
O=c1c2oc3nc4c(cc3c2ncn1CCCc1ccccc1)CCCC4 | -0.9 | 3.3 | 9.5 | -2.1 | 1.1 | 5.7
O=C1CCCN1c1ccc(S(=O)(=O)NCCOc2ccccc2)cc1 | -3.2 | 7.4 | -8.1 | 2.8 | 18.2 | 2.8
O=C(c1ccco1)N1CCN(c2ccc(Cl)c(Cl)c2)CC1 | -13.8 | 33.1* | -14.6 | -2.6 | 26.2* | 5.8
COc1ccc(-n2nc(C(=O)NCC(=O)N3CCN(Cc4ccc5c(c4)OCO5)CC3)c3ccccc3c2=O)cc1OC | -17.6 | 40.7* | 6.6 | 0.9 | -13.6 | 3.3
c1ccc(CN(CCN2CCOCC2)Cc2ccccc2)cc1 | -10.1 | 8.5 | 13.8 | -8.3 | -16.4 | -0.3
COC(=O)c1[nH]c2c(c1C)C(=O)CC(c1ccc(OC)c(OC)c1)C2 (stereo not drawn) | -1.4 | 1.7 | -6.0 | 3.1 | 11.1 | 23.2*
CC(=O)c1ccccc1OCCOCCOc1ccccc1C(C)=O | -8.8 | 4.4 | -1.1 | -5.6 | -0.2 | 8.8
O=C(C1CCC(CNc2nc(=S)[nH]c3ccccc23)CC1)N1CCN(c2ccc(F)cc2)CC1 (stereo not drawn) | -12.6 | 32.6* | -9.8 | -7.4 | -2.4 | -0.4
COc1ccc(C(=O)CN2C(=O)NC3(CCCCCC3)C2=O)c(OC)c1 | 1.9 | 7.2 | -21.8 | -3.8 | 0.6 | 0.5

Screening results: PubChem BioAssay, The Scripps Research Institute Molecular Screening Center
